In PubChem BioAssay (NCI):
This is part of a sample that, as a whole, favours compounds with a hit. Of some 79,000 tested, about 15% had one in any assay. No stated cut-off is given here; in the data, active means growth inhibition above about 70%; inactive means the rest. Where a SMILES comes first, the peptide text is derived from it. The star is where a group is joined. Cbz = O=C(OCc1ccccc1)*; OBn = c1ccc(CO*)cc1

Key:
[1] = NCI Yeast Anticancer Drug Screen. Data for the rad50 strain (AID 155);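 further: 0% = growth of vehicle-only cultures of the same strain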; conditions: S. cerevisiae rad50 strain growth inhibition; at 50.0 µM; active compounds read high
In short: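 A DNA repair-deficient yeast mutant serves as the test organism; compound-induced growth inhibition is calculated against vehicle-treated cells.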

[2] = NCI Yeast Anticancer Drug Screen. Data for the mec2-1 strain (AID 157); conditions: S. cerevisiae mec2-1 strain, at 50.0 µM, active compounds read high
In short: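 Readout is yeast growth inhibition, normalised to vehicle-treated controls, in the mec2-1 strain exposed to compound.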

[3] = NCI Yeast Anticancer Drug Screen. Data for the sgs1 mgt1 strain (AID 161);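 further: 0% = growth of cultures given vehicle only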; conditions: S. cerevisiae sgs1 mgt1 strain, at 50.0 µM, active compounds read high
In short: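 Percent growth inhibition was derived by comparing compound-exposed mutant yeast with vehicle-exposed cultures. The strain carries alterations in DNA damage repair.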

[4] = NCI Yeast Anticancer Drug Screen. Data for the cln2 rad14 strain (AID 165);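 further: 0% = growth equal to vehicle treated cultures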; conditions: S. cerevisiae cln2 rad14 strain, at 50.0 µM, active compounds read high
In short: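 Relative to vehicle controls, growth inhibition of compound-treated cln2 rad14 yeast was recorded.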

[5] = NCI Yeast Anticancer Drug Screen. Data for the bub3 strain (AID 167); conditions: S. cerevisiae bub3 mutant strain, at 50.0 µM, active compounds read high
In short: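 Inhibition values come from growth of compound-treated mutant yeast normalised to vehicle-treated controls.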

[6] = NCI Yeast Anticancer Drug Screen. Data for the mlh1 rad18 strain (AID 175); conditions: S. cerevisiae mlh1 rad18 strain growth inhibition; at 50.0 µM; active compounds read high
In short: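 Test agents were incubated with a yeast strain of defined genotype (DNA damage repair defect). Inhibition of growth was derived by comparison with vehicle-exposed cultures.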

Measured: growth inhibition

COc1ccc(OC2OC(CO)C(OCc3ccccc3)C(OCc3ccccc3)C2OCc2ccccc2)cc1 (stereo not given)
inactive: [1] 5.6% | [2] -11.7% | [3] -11.7% | [4] 2.4% | [5] -33.6% | [6] -42.8%

Cc1ccc(N=Nc2c(O)n(C)c(=O)n(C)c2=O)cc1C
inactive: [1] -8.3% | [2] -5.7% | [3] -17.2% | [4] 3.95% | [5] -18.6% | [6] -12.8%

CCCCCCCCCCCCSC(=O)Nc1ccc(C(=O)OCC)cc1
inactive: [1] 24.9% | [2] 3.3% | [3] 12.7% | [4] -39.2% | [5] -2.55% | [6] 20.9%

Cc1ccc(S(=O)(=O)OC2CCCC2OS(=O)(=O)c2ccc(C)cc2)cc1 (stereo not given)
inactive: [1] 0.2% | [2] 14.5% | [3] -8.5% | [4] 23.4% | [5] -2.35% | [6] -9.85%

O=C(NC(CO)C(=O)N1CCCC1C(=O)OCc1ccccc1)OCc1ccccc1 (stereo not drawn) (Cbz-Ser-Pro-OBn; configuration not given here)
inactive: [1] 8.55% | [2] 7% | [3] 7.05% | [4] 23.9% | [5] 4.45% | [6] 7.6%

[N-]=[N+]=CC(=O)CCN1C(=O)c2ccccc2C1=O
inactive: [1] -9.85% | [2] -0.85% | [3] -4.75% | [4] -3.85% | [5] 1.15% | [6] -1.55%

CC(=O)CC1CCc2ccc3ccccc3c2C1c1cccc2ccccc12 (stereo not given)
inactive: [1] 2.35% | [2] 8.2% | [3] -6.85% | [4] 26.4% | [5] 2.4% | [6] 25.4%

Cc1ccc2nc(C)cc(NC(=O)c3ccccc3)c2c1
inactive: [1] 13.6% | [2] 8.45% | [3] 8.55% | [4] -18.1% | [5] -5.3% | [6] 24.2%

CC1=CC(C(O)C(C)C)C(C)(Cc2ccc(C)cn2)NC1c1ccccc1 (stereo not given)
inactive: [1] 50.6% | [2] -6.3% | [3] 5.45% | [4] 15.2% | [5] -2.05% | [6] 0.5%

O=C(OC(=O)c1cccc2ccccc12)c1cccc2ccccc12
inactive: [1] -5.15% | [2] -7.75% | [3] 2.3% | [4] 43.3% | [5] 12% | [6] 13.2%

Cc1ccc(O)c(C(=O)c2ccc(Cl)c(Cl)c2)c1
inactive: [1] 8.45% | [2] 13.9% | [3] 54.2% | [4] -0.9% | [5] 58.1% | [6] 11.2%

Cc1ccc(Cl)cc1NC(=O)Oc1ccc(C(C)(C)C)cc1Br
inactive: [1] 54.3% | [2] 57.1% | [3] 11.7% | [4] 1.5% | [5] 19.9% | [6] 60.2%

S=C1CC(c2ccccc2)Sc2cc(Cl)ccc2N1 (stereo not given)
inactive: [1] -15.5% | [2] -4.35% | [3] 4.9% | [4] 15.6% | [5] -2.45% | [6] -2.95%

NCCCCC(N)C(=O)NCCNc1ccc(NCCNC(=O)C(N)CCCCN)c2c1C(=O)c1ccccc1C2=O (stereo not given)
inactive: [1] 11.5% | [2] 7.4% | [3] 1.45% | [4] -4.85% | [5] -21.5% | [6] -19.1%

Cc1ccc(S(=O)(=O)OCC2CCC(COS(=O)(=O)c3ccc(C)cc3)O2)cc1 (stereo not given)
inactive: [1] -4.9% | [2] -14.4% | [3] -4.85% | [4] 10.7% | [5] -0.35% | [6] -6.9%

O=C(/C=C/c1ccccc1)c1ccc(O)cc1O
inactive: [1] -27.3% | [2] -13.2% | [3] 14.8% | [4] -27.1% | [5] 1.65% | [6] 2.1%

CC(=O)O[C@@H]1C[C@]2(C)[C@@H](C(C)=O)CC[C@H]2[C@@H]2CCC3=CC(=O)CC[C@]3(C)[C@H]21
inactive: [1] -7.5% | [2] -8.25% | [3] -23% | [4] 11.4% | [5] -10.4% | [6] 13.2%

O=C(O)c1cc(-c2ccccc2)nc2cc(Cl)ccc12
inactive: [1] 29.9% | [2] 12.8% | [3] 19.1% | [4] -9.35% | [5] 24.4% | [6] 25.6%

Cc1cc2nc(Cl)n(C3OC(CO)C(O)C3O)c2cc1C (stereo not given)
inactive: [1] 16.6% | [2] -7.15% | [3] 0.15% | [4] 4.8% | [5] -1% | [6] 12.8%

CC(C)COC(=O)N1N=NC2C3OC(CC3=O)C21 (stereo not given)
inactive: [1] -4.7% | [2] -17.1% | [3] -8.1% | [4] 8.8% | [5] -13.2% | [6] -15.7%

CCOC(=O)C1=CC(C)(C(=O)OCC)Nc2c(nc(SC)[nH]c2=O)N1 (stereo not given)
inactive: [1] -30.9% | [2] -24.7% | [3] -14.7% | [4] 9.05% | [5] -11.8% | [6] 2.5%

COc1ccc2ncc(COC(=O)Nc3ccccc3)c(COC(=O)Nc3ccccc3)c2c1
inactive: [1] 22% | [2] -6.2% | [3] 11.8% | [4] 5.65% | [5] -7.4% | [6] 6.1%

CN1C/C(=C\c2ccco2)c2nc(N)nc(-c3ccco3)c2C1
inactive: [1] -6.15% | [2] -3.35% | [3] 8.9% | [4] 35.5% | [5] 6.85% | [6] -4.15%

Cc1cccc(C)c1N1C(=O)C(=O)C(c2nc3ccccc3s2)C(=Nc2cccc3c(=O)[nH][nH]c(=O)c23)C1=O (stereo not given)
inactive: [1] 30.5% | [2] 13.9% | [3] 17.6% | [4] 23.2% | [5] 0.95% | [6] 23.7%

CC1(C(N)=O)CCC1
inactive: [1] 1.8% | [2] -15.4% | [3] -18.4% | [4] -24.1% | [5] 10.2% | [6] -20.9%

CCCCCCCCCCCCCC(=O)CC
inactive: [1] 56.3% | [2] -3.35% | [3] 17.9% | [4] 19.1% | [5] 12.4% | [6] 21.9%

CS(=O)(=O)OCCCCOS(=O)(=O)CF
inactive: [1] -36.9% | [2] -35% | [3] -31.4% | [4] -14.2% | [5] -8.7% | [6] -20%

C=C1C(=O)OC2C1C(OC(=O)/C(=C/C)COC(C)=O)CC1(CO1)C1C(OC(=O)/C(=C/C)CO)C=C(C)C21 (stereo not given)
inactive: [1] -20.6% | [2] -19% | [3] -21.1% | [4] 1.55% | [5] -41.1% | [6] -8.05%

COc1cc(-c2cc(=O)c3c(O)c(OC)c(OC)c(OC)c3o2)ccc1O
inactive: [1] 23.4% | [2] 10.2% | [3] -14.8% | [4] 28.4% | [5] 13.1% | [6] 14.9%

CN(C)S(=O)(=O)c1ccc(N)c([N+](=O)[O-])c1
inactive: [1] -0.2% | [2] 10.7% | [3] -7.75% | [4] -5.05% | [5] 7.55% | [6] 14.3%

N#CC(C#N)=CNC(=S)c1ccncc1
inactive: [1] -21.1% | [2] -33.6% | [3] -19.6% | [4] 6.7% | [5] -4.85% | [6] -24.2%

O=C1C2CCC(C2)C12CC1(c3ccccc3)C(=O)c3ccccc3N1O2 (stereo not given)
inactive: [1] -9% | [2] -31.6% | [3] -25.1% | [4] 8.85% | [5] 0.25% | [6] -27.4%

COc1ccc(CCNC(=S)NCCc2ccc(OC)c(OC)c2)cc1OC
inactive: [1] -17.1% | [2] -17.1% | [3] 2.1% | [4] 20.2% | [5] 34.5% | [6] -1.4%

O=[N+]([O-])c1ccc(N=Nc2ccc(O)c3c(O)cc(S(=O)(=O)O)cc23)cc1S(=O)(=O)O
inactive: [1] 30.6% | [2] 9% | [3] 6.85% | [4] -24.8% | [5] -11.4% | [6] 50.1%

COc1nc2c(c(O)c(C)c(=O)n2OC2OC(COC(C)=O)C(OC(C)=O)C(OC(C)=O)C2OC(C)=O)c(=O)n1C (stereo not given)
inactive: [1] -2.1% | [2] -15.8% | [3] 7.95% | [4] -7.75% | [5] 0.45% | [6] 2.3%

CC(CO)CCNc1ncnc2c1ncn2CCC#N (stereo not given)
inactive: [1] -9.3% | [2] 10.1% | [3] -46.5% | [4] -19.9% | [5] 6.95% | [6] -13.4%

C(=C\c1ccco1)/c1ccco1
inactive: [1] 25.1% | [2] 11.2% | [3] 12.3% | [4] 9.85% | [5] -20.9% | [6] -25.9%

OCc1ccccc1CC(O)c1ccccc1 (stereo not given)
inactive: [1] -23.7% | [2] -17.3% | [3] -20.2% | [4] -4.65% | [5] 0.05% | [6] -59.4%

COc1cc(C(=O)O)cc(O)c1OC
inactive: [1] 4.95% | [2] -4.5% | [3] -2.85% | [4] -6.25% | [5] 2.4% | [6] 8.45%

CCCCCCCCOC(=O)c1cc([N+](=O)[O-])c(Sc2ncnc3nc[nH]c23)c([N+](=O)[O-])c1
inactive: [1] 32% | [2] 30% | [3] 25.9% | [4] 11.8% | [5] 16.1% | [6] 24.2%
